Data as given in the supplement of paper PMC6555819.

These sequences were tested on PPARa:RXRa (NR concentration 270 nM, RXRa partner concentration 90 nM) (assay: PBM binding z-score (relative to random genomic background probes); higher = stronger binding; sequences stand for … in GC…GCGATTGACAGCGTAGAATGAAGG).
Experimental: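 Protein-binding microarray (Agilent 4x180K custom design, double-stranded 60-nt probes: 5' GC cap, 34-nt variable region, 24-nt constant primer region; full probe sequence given). Purified or IVT nuclear receptor:RXRα heterodimers (3:1 NR:RXRα, mostly 270:90 nM) or homodimers were incubated for 1 h in PBS with 2% milk and no ligand, then detected with Alexa488 antibodies. Fluorescence from o1-orientation probes (~5 replicates averaged) was converted to z-scores against 500 random hg19 background probes. Variable regions are seed direct-repeat (DR0–DR5) sites, all their single-nucleotide variants and half-site ablations.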
Work on CCTTACGGGTCACTCCAGGTTATATCATCGGAGT yielded a PBM binding z-score of 4.5. CCAACTAGGTCAAAGGACAGTGAAAGGCGACGTA was tested, and the PBM binding z-score was 5.08. With ATCGAAAGGTCGACGCGGTGAGTATACACCGTTT the PBM binding z-score was 3.97. For AGAATGAGATTACCAAAGATCAGGGAAACGCTTG, the PBM binding z-score was -0.285. For CGTCCAAGGTCATATGAGGTCAGTGAAGACAGAT, the PBM binding z-score was 5.65. Work on ACTCGGTGGACAAAGGTCAGAGCTACGCCAGTGA yielded a PBM binding z-score of 4.25. Sequence CCGAATAGGTTACGAGGGGGCATTCAGTGCGAAT has a PBM binding z-score of 3.85. TAGCCTAGGTCATACAGGGGCCAGTATAGAAAGC gave a PBM binding z-score of 3.72. CGTCCAAGGTCGAAGGTCAGTGAAGAGATGACGG showed a PBM binding z-score of 4.7. With ACTCGGATGACAAAGGTCAGAGCTACGCCAGTGA the PBM binding z-score was 4.38. CGTCCAAGGTCATTGGAGGTCAGTGAAGACAGAT gave a PBM binding z-score of 5.85. GCTGCTAGGTCAACTGATGGTCACCTAAAGCTCG was tested, and the PBM binding z-score was 3.99. TCTCGGAGGACACCAAAGGTCAGAGCTCGACATC showed a PBM binding z-score of 3.65. With CCTACTGGGTCACGAAAGGTCATTGATTCAGTGA the PBM binding z-score was 6.44. ATATGTAGGTTAAGCGTCATTCAGGTTGGTTCGC was tested, and the PBM binding z-score was 4.16. For ACTTACGGGTCAACGAGGTCATAGCACGCGTATA, the PBM binding z-score was 6.12. Sequence TCTAGTTGGTCACGGAGGTCACAAACGACGGGTA has a PBM binding z-score of 3.87. TACCCTAGGTCATTGGGCCAGTATAGTACGCATC gave a PBM binding z-score of 4.06. Work on AATACAGGGTCATCGTAGGTCAGAGTACGCACAG yielded a PBM binding z-score of 6.23. For TCTTGTAGGTCAATAGAGGTTAAGAAAGTGCGCT, the PBM binding z-score was 5.13. ATCGAAAGGTCGAAGGTGAGCATACCCACCCGAA was tested, and the PBM binding z-score was 5.01. TGAATGAGGTTAAATATCAGGGAACGTGGCGTCG was tested, and the PBM binding z-score was 3.72. In the case of ACTTAAGGGTCAACGAGGTTATAGCACGCGTATA, the PBM binding z-score was 6.46. ATATGTAGGTTAGCTGGGGTCATTCACACTAGGC gave a PBM binding z-score of 5.22. With CGTCCAAGGTCAAGGTCAATGAAAGAGACTCGAA the PBM binding z-score was 6. Sequence CCTACTGGGCCAAAGAGGTCATTGATGCCGATAA has a PBM binding z-score of 4.55. With AGAATGAGGTTAAACGTAGATCAGGGAAGAAAGT the PBM binding z-score was 4.4. With ATATGTAGGTTAACTGGGGTCATTCAGACTAGGC the PBM binding z-score was 5.96. With AGAATGGGGTTATACGTAGATCAGGGAAGAAAGT the PBM binding z-score was 5.16. In the case of CCTACTGGGCCACGAAAGGCCATTGATTCAGTGA, the PBM binding z-score was 0.948. TTACCAAGGTGAAAGGTCGTTGCTGCACGCCTTG was tested, and the PBM binding z-score was 5.33. For CCGAGGAGGTTACGAGGGGGCATTCAGTGCGAAT, the PBM binding z-score was 4.29. CGTTCAAGGTCAAAGGTCAGTGAAGAGATGACGG was tested, and the PBM binding z-score was 7.05. Sequence GGAACGAGGTCATTCGAGTTGATAGCATGGCGAT has a PBM binding z-score of 5.98. With CAAACTAGGTCAAGGTCTAAGTCGGTTTGTGCCA the PBM binding z-score was 4.92. TAGCCGAGGTCATTCAGGGGCCAGTATAGAAAGC gave a PBM binding z-score of 6.23. Work on AGTCAAAGTTCAGGACGACGTAACGTAAAGCACG yielded a PBM binding z-score of 2.98. With TCTCGGAGGAAACGAAAGGTCAGAGCTCGACATC the PBM binding z-score was 3.66. CGTCCAAGGTTAAGGTCAGTGAAAGAGACTCGAA showed a PBM binding z-score of 3.78. In the case of TCTCGGAGGACACTAAAGGTCAGAGCTCGACATC, the PBM binding z-score was 3.42.
